For 24 compounds, growth results are on record in PubChem BioAssay (NCI).

Compounds without any hit were thinned out: in the full panel of roughly 83,000, 20% have a hit.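 Assay: single dose, 48 h. Readout: percent growth (0 = no net growth; negative = cell death). Active: <10.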 Values without a mark were called inactive. Calls of active or inactive are those of the source.

Common to all, as to experiment: NCI-60 one-dose screen, 48 h (100 = growth as untreated, 0 = no growth, -100 = all killed)
The subject of test [1] is T-47D breast. To be noted: 10 µM.
The subject of test [2] is BT-549 breast. Conditions: 10 µM.
Test [3] relates to MDA-MB-435 melanoma. Conditions: 10 µM.
The test system of test [4] is SW-620 colon. To be noted: 10 µM.
Test [5] deals with MCF7 breast. Conditions: 10 µM unless noted.
Test [6] concerns HCT-116 colon. Conditions: 10 µM.
For test [7], the system named is HCC-2998 colon. To be noted: 10 µM.
In test [8] the test system is KM12 colon. To be noted: 10 µM.

In the case of `CC(=O)Cc1ccc(-c2ccccc2)cc1`, the growth in test [1] is 97.6%; in test [2], 109%; in test [3] it was 114%; in test [4], 108%; in test [5], 93.3%; in test [6] it was 103%. Also, the growth in test [7] and in test [8] was 101% in each case.
As to `COc1cc(CN)ccc1O`, the growth in test [1] is 94.5%; in test [2] it was 95%; in test [3] it was 99.5%; in test [4], 103%; in test [5], 83.7%; in test [6] it was 103%. The growth in test [7] is 86.3%; in test [8], 104%.
In the case of `N=c1c(C(=O)OCc2ccccc2)ncc(CCl)n1O`, the growth in test [1] is 93.9%; in test [2], 80.6%; in test [3], 96.1%; in test [4], 86.9%; in test [5] it was 91.9%; in test [6], 78.3%. Further, the results for the growth in test [7] and in test [8] were 104% and 102%, respectively.
Turning to `CC1(C)OC(=O)C(c2ccsc2)C(=O)O1`, the growth in test [1] was 90.4%; in test [2] it was 124%; in test [3], 101%; in test [4] it was 108%; in test [5] it was 104%; in test [6], 92.1%. Moreover, the growth in test [7] is 107%; in test [8], 102%.
Turning to `COc1cc(C(=O)N/N=C/c2cccc([N+](=O)[O-])c2)cc(OC)c1OC`, the growth is 51.9% in test [1]; 58% in test [2]; 1.31% (active) in test [3]; 23.8% in test [4]; 23.9% in test [5]; 23.9% in test [6]. The growth was 52.7% in test [7] and 19% in test [8].
In the case of `CCOc1ccc(I)cc1`, the growth is 114% in test [1]; 116% in test [2]; 112% in test [3]; 105% in test [4]; 98.2% in test [5]; 102% in test [6]. Besides, the growth in test [7] is 106%; in test [8] it was 95.2%.
With `CC1SC(N)=NC1=O` (configuration not stated), the growth in test [1] is 106%; in test [2] it was 123%; in test [3] it was 109%; in test [4], 112%; in test [5], 103%; in test [6], 108%. The growth in test [7] was 107%; in test [8], 110%.
Take `COC(=O)c1ccc(C(C)C)cc1`: the growth was 82.3% in test [1]; 85.6% in test [2]; 99.8% in test [3]; 113% in test [4]; 93.1% in test [5]; 85.1% in test [6]. In addition, the growth in test [7] was 101%; in test [8], 103%.
For the compound `Clc1ccc(-c2nnc(-c3cccc4ccccc34)o2)cc1`, the growth in test [1] is 53.4%; in test [2] it was 104%; in test [3] it was 96%; in test [4], 93%; in test [5], 32.2%; in test [6], 93.9%. In addition, the figures for the growth in test [7] and in test [8] were 104% and 102%, respectively.
Consider `C/C=C/CC(C)C(O)C1C(=O)NC(CC)C(=O)N(C)CC(=O)N(C)C(CC(C)C)C(=O)NC(C(C)C)C(=O)N(C)C(CC(C)C)C(=O)NC(C)C(=O)NC(C)C(=O)N(C)C(CC(C)C)C(=O)N(C)C(CC(C)C)C(=O)N(C)C(C(C)C)C(=O)N1C` (configuration not stated), for which the growth in test [1] is 23.2%; in test [2], -14.4% (active); in test [3], -6.76% (active); in test [4], 31.3%; in test [5] it was 18.7%; in test [6] it was 8.61% (active). The growth in test [7] was 1.86% (active); in test [8] it was 17.7%.
Regarding `Cc1ccccc1C1N=C2Oc3ccccc3C=C2C(=O)N1` (configuration not stated), the growth in test [1] was 48.1%; in test [2], 27.2%; in test [3] it was -57.7% (active); in test [4], 40%; in test [5], 20.8%; in test [6] it was 42.1%. Moreover, the growth was 26.1% in test [7] and 64.8% in test [8].
For `COc1cc2c3c(n(C)c(=O)c2cc1OC)-c1cc2c(cc1C3=O)OCO2`, the growth in test [1] was 28.2%; in test [2], 68.6%; in test [3] it was 72.3%; in test [4] it was 58.8%; in test [5] it was 26.8%; in test [6], 51.5%. Also, the growth in test [7] was 64.5%; in test [8] it was 83.9%.
For the compound `COC1=CC(=O)c2nc(Cl)ccc2C1=O`, the growth in test [1] was -38.7% (active); in test [2], 106%; in test [3], -42.1% (active); in test [4] it was -59.8% (active); in test [5], -56.8% (active); in test [6] it was -32.7% (active). Besides, the growth in test [7] is 100%; in test [8] it was 91.3%.
In the case of `CCCCCCCCCCC(C)Br` (configuration not stated), the growth in test [1] was 99.2%; in test [2], 105%; in test [3] it was 99.6%; in test [4], 106%; in test [5], 98.4%; in test [6], 100%. The growth in test [7] is 91%; in test [8] it was 107%.
Consider `CCCOC(=O)C(O)c1ccccc1` (configuration not stated), for which the growth in test [1] was 104%; in test [2], 103%; in test [3] it was 111%; in test [4] it was 102%; in test [5], 98.3%; in test [6] it was 97.8%. Further, the results for the growth in test [7] and in test [8] were 110% and 101%, respectively.
For `C/C(=C\c1ccc([N+](=O)[O-])cc1)C(=O)O`, the growth is 98.8% in test [1]; 94.2% in test [2]; 102% in test [3]; 102% in test [4]; 95.7% in test [5]; 97.3% in test [6]. In addition, the growth was 101% in test [7] and 103% in test [8].
On to `O=C(O)/C=C/c1ccc2c(c1)CCC2`, for which the growth in test [1] is 104%; in test [2], 100%; in test [3] it was 99.8%; in test [4], 106%; in test [5] it was 109%; in test [6] it was 105%. For the same compound, the values for the growth in test [7] and in test [8] were 108% and 106%, respectively.
For `S=c1sc2ccccc2n1CN1CCCCC1`, the growth in test [1] is 100%; in test [2] it was 90.3%; in test [3], 104%; in test [4] it was 90%; in test [5] it was 115%; in test [6], 102%. In addition, the results for the growth in test [7] and in test [8] were 116% and 98.4%, respectively.
Turning to `O=c1cc(-c2ccccc2)[nH]c2c1CCCC2`, the growth in test [1] is 22.8%; in test [2], 53.7%; in test [3], -12.9% (active); in test [4] it was 24.2%; in test [5] it was 17.2%; in test [6] it was 27.9%. Besides, the results for the growth in test [7] and in test [8] were 40% and 26.3%, respectively.
In the case of `N/N=C(/Cc1ccccc1)NNC(N)=S`, the growth in test [1] was 91.6%; in test [2] it was 75.7%; in test [3], 92.3%; in test [4] it was 111%; in test [5], 89.2%; in test [6] it was 86.3%. Also, the figures for the growth in test [7] and in test [8] were 117% and 101%, respectively.
`CC(C(=O)O)(C1CCCCC1)C1(O)CCCCC1` (configuration not stated): the growth is 102% in test [1]; 103% in test [2]; 105% in test [3]; 105% in test [4]; 105% in test [5]; 104% in test [6]. In addition, the growth in test [7] is 96.3%; in test [8], 98.4%.
Take `CC1=CC(=O)c2ccccc2C1=O`: the growth was 98.7% in test [1]; 116% in test [2]; 107% in test [3]; 106% in test [4]; 100% in test [5]; 104% in test [6]. For the same compound, the values for the growth in test [7] and in test [8] were 108% and 104%, respectively.
With `NC(=O)NC(=O)c1ccc(Cl)cc1`, the growth in test [1] is 96.9%; in test [2], 99.4%; in test [3] it was 102%; in test [4], 102%; in test [5] it was 95.4%; in test [6], 87.9%. The values for the growth in test [7] and in test [8] were 111% and 110%, respectively.
Consider `C/C(=N/NC(N)=O)c1ccco1`, for which the growth in test [1] was 83.5%; in test [2], 102%; in test [3] it was 107%; in test [4], 109%; in test [5], 98.4%; in test [6], 101%. The values for the growth in test [7] and in test [8] were 92.1% and 102%, respectively.
